Reference: PubChem BioAssay (Tox21)
Results filed as inconclusive are left out. Active and inactive are the calls of the source. Calls come from the whole dose curve; as a rule, active = well fitted cell-killing curve with a large enough effect in the repeat runs; inconclusive = weak or mixed curves, or effect the other way; inactive = flat fitted curve, though single readings scatter.

Experiment: qHTS assay to identify small molecule antagonists of the retinoid acid receptor (RAR) signaling pathway - cell viability counter screen (AID 1159551); note: nearly all actives have a fitted effect of over 35% in size
Conditions: C3RL4 cells viability, ATP luminescence (CellTiter-Glo), 6 h; series mostly up to 92.4 µM; activity change, negative = cytotoxicity: at the top concentration
Excerpt: U.S. Tox21 Program National Center for Advancing Translational Sciences [NCATS] NIH Chemical Genomics Center [NCGC] U.S. Environmental Protection Agency [EPA] National Institutes of Environmental Health Sciences [NIEHS] National Toxicology Program [NTP] U.S. Food and Drug Administration [FDA] Tox21 Assay Overview: All-trans Retinoic acid (atRA) is the potent natural metabolite of retinol and plays an important role in normal embryonic development and maintenance of cellular phenotype in adult animals. atRA is the activating ligand for the retinoic acid receptors (RARs) which form heterodimers with retinoid X receptors (RXRs) on the retinoic acid response element (RARE). Through activation of the RAR/RXRs nuclear receptors, atRA regulates the transcription of a large number of protein-coding genes and regulatory RNAs. Intracellular levels of atRA are controlled by the retinol signaling pathway (RSP) that regulates the biosynthesis and catabolism of atRA to maintain physiological levels. Chemicals that interfere with the RSP can cause abnormal intracellular levels of atRA and therefore are potential developmental toxicants. To assess compounds for the potential adverse effect on embryonic development through interfering with retinol signaling, a cell-based RARE luciferase reporter gene assay was used. C3RL4 cell line (OARSA/CFSAN/FDA, Laurel, MD) was used to screen Tox21 10K compound library for identifying inhibitors of the RSP. Also cytotoxicity was assessed by determining the viability of cells based on the quantitation of ATP.
Tox21 Assay Protocol Summary: C3RL4 cells were seeded at 1,000/well in 4 uL of assay medium into white solid 1,536-well tissue culture plates (Greiner Bio-One North America Inc. Monroe, NC) using a Multidrop Combi (Thermo Scientific, Waltham, MA) dispenser. After incubation at 37 C and 5% CO2 for an overnight, 23 nL of compounds dissolved in DMSO, positive control or DMSO only were transferred by a Pintool station (Kalypsys, San Diego, CA). One ul of 1 uM (final concentration) of Retinol was added right after the compound addition by using a Flying Reagent Dispenser (FRD) (Aurora Discovery, San Diego, CA). After 6 hr incubation at 37 C and 5% CO2, 5 uL of CellTiter-Glo reagent (Promega Corporation, Madison, WI) was added to each assay plate using an FRD. Luminescence was quantified on a ViewLux plate reader (PerkinElmer, Waltham, MA) after 30 min incubation at room temperature.
% is set by controls: 0 for no effect and ±100 for the full control effect; potency is the fitted concentration of half-maximal effect.

| SMILES | Potency | activity change, negative = cytotoxicity |
| --- | --- | --- |
| CCN(Cc1cccc(S(=O)(=O)O)c1)c1ccc(C(=C2C=CC(=[N+](CC)Cc3cccc(S(=O)(=O)O)c3)C=C2)c2ccccc2S(=O)(=O)[O-])cc1 | 15.4 µM (active) | – |
| C=CC(=O)O | – | 3.65% [at 42.5 µM] (inactive) |
| CC(=O)OCCC(C)CC(C)(C)C (stereo not given) | – | 0.806% (inactive) |
| CC(CO)(CO)C(=O)O | – | -0.202% (inactive) |
| CC(C)(C)C(O)/C=C/c1ccc2c(c1)OCO2 (stereo not given) | – | 1.65% [at 42.5 µM] (inactive) |
| Oc1ccc2c(c1)Cc1ccccc1-2 | – | -0.0919% (inactive) |
| CC(C)N=C=NC(C)C | – | 0.819% (inactive) |
| O=C(O)c1ccc(O)cc1O | – | 0.949% (inactive) |
| CCCCCCCCCCCCCCCC(=O)OCC | – | 0.347% (inactive) |
| Nc1ccc(NC(=O)c2ccc(N)cc2)cc1 | – | 0.62% (inactive) |
| COC(=O)C1=C(C)NC(C)=C(C(=O)OC(C)(C)CN(C)CCC(c2ccccc2)c2ccccc2)C1c1cccc([N+](=O)[O-])c1 (stereo not given) | – | 0.384% [at 42.5 µM] (inactive) |
| CCN(CC)CCOC(=O)C(c1ccccc1)c1ccccc1 | – | -0.0337% [at 42.5 µM] (inactive) |
| CC(=O)OCC(C)C | – | 2.67% (inactive) |
| O=C(Nc1ccc(C(=O)O)c(O)c1)c1ccccc1 | – | -1.03% [at 42.5 µM] (inactive) |
| COc1ccc2nc(S(=O)Cc3ncc(C)c(OC)c3C)[nH]c2c1 (stereo not given) | inactive | – |
| C=Cc1ccc(OC(C)=O)cc1 | – | 3.43% (inactive) |
| CCCCC[C@H](O)/C=C/[C@H]1[C@H](O)CC(=O)[C@@H]1C/C=C\CCCC(=O)O | – | 3.07% [at 42.5 µM] (inactive) |
| Cc1cccc2sc(N)nc12 | – | 5.54% (inactive) |
| Cc1ccc(N(CC2=NCCN2)c2cccc(O)c2)cc1 | – | 0.0925% [at 42.5 µM] (inactive) |
| ClC1=C(Cl)C1(Cl)Cl | – | 0.688% (inactive) |

| SMILES | Potency | activity change, negative = cytotoxicity |
| --- | --- | --- |
| c1ccc(CCCc2ccncc2)cc1 | – | -2.71% (inactive) |
| CCOc1ncc(F)c(=O)[nH]1 | – | 3.01% [at 42.5 µM] (inactive) |
| Cc1cc(CCC(=O)OCCOCCOCCOC(=O)CCc2cc(C)c(O)c(C(C)(C)C)c2)cc(C(C)(C)C)c1O | – | 0.349% (inactive) |
| CC1=CC[C@@]23C[C@@H]1C(C)(C)[C@@H]2CC[C@H]3C | – | 0.934% (inactive) |
| CCCCCCCCCCCCCC(=O)OCC(O)CO (stereo not given) | – | -1.54% (inactive) |
| BrC(Br)C(Br)Br | – | 2.18% (inactive) |
| O=C(O)CN1C(=O)c2cccc3cccc(c23)C1=O | – | 2.93% [at 42.5 µM] (inactive) |
| CCC(CO)(CO)CO | – | 5.98% (inactive) |
| COC(=O)CC(C(C)=O)C(=O)OC (stereo not given) | – | 1.75% (inactive) |
| CCCCCCCCCCCCCCCCCC(=O)OCC(CC)CCCC (stereo not given) | – | 2.65% (inactive) |
| CCCOC(=O)c1c(Cl)c(Cl)c(Cl)c(Cl)c1C(=O)OCCC | – | -1.13% (inactive) |
| NC(=O)CCCCC(N)=O | – | 2.55% (inactive) |
| Cc1ccccc1S(N)(=O)=O | – | 0.43% (inactive) |
| O=P(O)(O)Oc1ccccc1 | – | 1.83% (inactive) |
| CC[C@@H](CO)NCCN[C@@H](CC)CO | – | 4.94% [at 42.5 µM] (inactive) |
| CS(=O)(=O)c1ccc([C@@H](C[C@H]2CCC(=O)C2)C(=O)Nc2cnccn2)cc1Cl | – | -0.301% (inactive) |
| O=NN(CCCl)C(=O)NCCCl | – | -0.481% [at 42.5 µM] (inactive) |
| FC(F)(F)C(F)(F)C(F)(F)C(F)(F)CCI | – | 6.6% [at 42.5 µM] (inactive) |
| CC(C)(C)NCC(O)COc1cccc2c1C[C@H](O)[C@H](O)C2 (stereo not given in full) | – | 0.146% [at 42.5 µM] (inactive) |
| COC(CC(C)CCCC(C)(C)O)OC (stereo not given) | – | -0.812% (inactive) |
